Results: the supplement of paper PMC8540655
Values without a mark were called inactive.

system: Aedes aegypti larvae; test: larval motility relative to same well at 0 h (fraction); higher = more motile (less active compound), active = 0.4 or less; conditions: 10 µM; 2 h
Experimental: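 MMV Pandemic Response Box compounds were tested at 10 µM (1% v/v DMSO) on Aedes aegypti larvae (18-24 h after hatching, about 10 per well, 96-well plates). Motility was quantified with INVAPP (200-frame movies) at 0, 2 and 24 h. Each well's motility was divided by its own 0 h score, and the median of 3 independent screens is reported.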

| Compound | larval motility |
| --- | --- |
| COc1cc(C2C3=C(CC(C)(C)CC3=O)Nc3ccccc3N2C(C)=O)ccc1OCc1ccccc1 (stereo not given) | 0.542 |
| CC(N)C(=O)NC(CCCCN)C(=O)NC(CCCNC(=N)N)C(=O)NC(Cc1c[nH]cn1)C(=O)NC(Cc1c[nH]cn1)C(=O)NCC(=O)NC(Cc1ccc(O)cc1)C(=O)NC(CCCCN)C(=O)NC(CCCNC(=N)N)C(=O)NC(CCCCN)C(=O)NC(Cc1ccccc1)C(=O)NC(Cc1c[nH]cn1)C(N)=O (stereo not given) | 0.858 |
| O=C(O)c1sccc1S(=O)(=O)n1ccc2cc(Br)ccc21 | 0.657 |
| O=C(NNC(=S)Nc1ccc(Cl)cc1)c1ccncc1 | 0.695 |
| Nc1nc(N)c2c(Sc3ccccc3)cccc2n1 | 1.24 |
| Cc1c(F)cccc1NC(=O)Nc1ccc(Cl)c(S(=O)(=O)[C@H]2CCCNC2)c1O | 0.645 |
| CNc1nc(=O)[nH]cc1F | 0.634 |
| O=C(O)c1ccc(-n2nc(-c3ccccc3O)nc2-c2ccccc2O)cc1 | 0.694 |
| Cc1cc(C)n2nc(C(=O)NS(=O)(=O)c3c(C)cccc3OC(F)(F)F)nc2n1 | 1.04 |
| O=C1NC(=S)N/C1=C\c1cc(Br)cc(Br)c1O | 0.761 |
| O=C(NCc1cccc2ccccc12)c1cccs1 | 0.689 |
| COCCn1cnc2c(=O)[nH]c(Nc3ccccc3)nc21 | 0.921 |
| COc1ccccc1NC(=O)c1ccccc1Sc1ccc([N+](=O)[O-])cc1 | 0.911 |
| CC(=O)N1c2ccccc2NC2=C(C(=O)CC(C)(C)C2)C1c1ccc(OCc2ccccc2)cc1 (stereo not given) | 1.49 |
| COc1ccc(C2CNC(=O)C2)cc1OC1CCCC1 (stereo not given) | 0.834 |
| COc1c(NC(=O)[C@H]2CC[C@@H](COc3ccc([N+](=O)[O-])cc3)CC2)c(F)cc2c(=O)c(C(=O)O)cn(C3CC3)c12 | 1.02 |
| Nc1nc(-c2ccccc2)nc2c1ncn2[C@@H]1O[C@H](COS(=O)(=O)NC(=O)c2ccccc2O)[C@@H](O)[C@H]1O | 0.842 |
| CC(Cc1ccccc1)C(=O)Nc1ccc(Cl)cc1C(=O)O (stereo not given) | 1.32 |
| CCCCN1C[C@H](O)[C@@H](O)[C@H](O)[C@H]1CO | 0.87 |
| CCc1cc(O)c(Oc2ccc(C(N)=O)cc2F)cc1F | 0.539 |

same assay, conditions: 10 µM; 24 h

| Compound | larval motility |
| --- | --- |
| COc1cc(C2C3=C(CC(C)(C)CC3=O)Nc3ccccc3N2C(C)=O)ccc1OCc1ccccc1 (stereo not given) | 0.617 |
| CC(N)C(=O)NC(CCCCN)C(=O)NC(CCCNC(=N)N)C(=O)NC(Cc1c[nH]cn1)C(=O)NC(Cc1c[nH]cn1)C(=O)NCC(=O)NC(Cc1ccc(O)cc1)C(=O)NC(CCCCN)C(=O)NC(CCCNC(=N)N)C(=O)NC(CCCCN)C(=O)NC(Cc1ccccc1)C(=O)NC(Cc1c[nH]cn1)C(N)=O (stereo not given) | 1.19 |
| O=C(O)c1sccc1S(=O)(=O)n1ccc2cc(Br)ccc21 | 0.741 |
| O=C(NNC(=S)Nc1ccc(Cl)cc1)c1ccncc1 | 0.45 |
| Nc1nc(N)c2c(Sc3ccccc3)cccc2n1 | 0.982 |
| Cc1c(F)cccc1NC(=O)Nc1ccc(Cl)c(S(=O)(=O)[C@H]2CCCNC2)c1O | 0.669 |
| CNc1nc(=O)[nH]cc1F | 0.909 |
| O=C(O)c1ccc(-n2nc(-c3ccccc3O)nc2-c2ccccc2O)cc1 | 0.808 |
| Cc1cc(C)n2nc(C(=O)NS(=O)(=O)c3c(C)cccc3OC(F)(F)F)nc2n1 | 1.13 |
| O=C1NC(=S)N/C1=C\c1cc(Br)cc(Br)c1O | 0.843 |
| O=C(NCc1cccc2ccccc12)c1cccs1 | 0.669 |
| COCCn1cnc2c(=O)[nH]c(Nc3ccccc3)nc21 | 0.552 |
| COc1ccccc1NC(=O)c1ccccc1Sc1ccc([N+](=O)[O-])cc1 | 0.861 |
| CC(=O)N1c2ccccc2NC2=C(C(=O)CC(C)(C)C2)C1c1ccc(OCc2ccccc2)cc1 (stereo not given) | 1.55 |
| COc1ccc(C2CNC(=O)C2)cc1OC1CCCC1 (stereo not given) | 0.959 |
| COc1c(NC(=O)[C@H]2CC[C@@H](COc3ccc([N+](=O)[O-])cc3)CC2)c(F)cc2c(=O)c(C(=O)O)cn(C3CC3)c12 | 0.873 |
| Nc1nc(-c2ccccc2)nc2c1ncn2[C@@H]1O[C@H](COS(=O)(=O)NC(=O)c2ccccc2O)[C@@H](O)[C@H]1O | 1.04 |
| CC(Cc1ccccc1)C(=O)Nc1ccc(Cl)cc1C(=O)O (stereo not given) | 1.05 |
| CCCCN1C[C@H](O)[C@@H](O)[C@H](O)[C@H]1CO | 0.809 |
| CCc1cc(O)c(Oc2ccc(C(N)=O)cc2F)cc1F | 0.942 |
